In PubChem BioAssay (NCATS):
Records with an inconclusive call do not appear. Unmarked numbers belong to inactive results. The source made the active and inactive calls. Calls follow the shape of the dose curve; as a rule, active = well fitted cell-killing curve with a large enough effect; inconclusive = small, poorly fitted or top-dose-only effect, or effect the other way; inactive = no such curve, though single readings can be large or run the other way.

Experiment: Quantitative High-Throughput drug screen in 47 multiple myeloma cell lines against the NCATS MIPE library collection: U266_ATCC cell viability assay (AID 1919864); also: nearly all actives have a fitted effect of over 35% in size
Settings: U266 myeloma viability, CellTiter-Glo ATP luminescence, 48 h; series mostly up to 45.8 µM; viability (% of DMSO control): at the top concentration
Text: PI: Beverly A. Mock Ph.D.
Laboratory of Cancer Biology and Genetics,
Center for Cancer Research, National Cancer Institute,
National Institute of Health, Bethesda, Maryland
Drug resistance and disease progression are common in multiple myeloma (MM) patients, underscoring the need for new therapeutic combinations. […] We hypothesized that effective combinations would reduce MYC expression and enhance p16 activity. […] These preclinical data identify potentially useful drug combinations for evaluation in drug-resistant MM and reveal potential mechanisms of combined drug sensitivity.
Described herein is the primary MIPE qHTS used to cherrypick compounds. Validated compounds were then further tested for potential synergistic activiy.
[1] Peat TJ, Gaikwad SM, Dubois W, Gyabaah-Kessie N, Zhang S, Gorjifard S, Phyo Z, Andres M, Hughitt VK, Simpson RM, Miller MA, Girvin AT, Taylor A, Williams D, D'Antonio N, Zhang Y, Rajagopalan A, Flietner E, Wilson K, Zhang X, Shinn P, Klumpp-Thomas C, McKnight C, Itkin Z, Chen L, Kazandijian D, Zhang J, Michalowski AM, Simmons JK, Keats J, Thomas CJ, Mock BA. Drug combinations identified by high-throughput screening promote cell cycle transition and upregulate Smad pathways in myeloma. Cancer Lett. 2023 Aug 1;568:216284. doi: 10.1016/j.canlet.2023.216284. Epub 2023 Jun 24. PMID: 37356470; PMCID: PMC10408729.
SEQUENCE No. (e.g., 1, 2, 3, etc.); […] (e.g., Cells, Incubation, Reagent, etc.); VALUE and DESCRIPTION.
1; Cells; 5 uL; white, solid bottom 1536-well Greiner assay plate.
2; Compounds; 23 nL; Kalypsis pin tool (Wako USA) equipped with a 1536-well pin head to transfer to the assay plates.
3; Incubation; 48 hours; 37C incubation.
4; Reagent;5uL; CellTiter Glo (Promega).
5; Detector; 425V; Luminescence; Viewlux PerkinElmer.
NOTES (numbers refer to Sequence numbers above)
1. The cell-based screening methods employed in this study were like those previously published. Briefly, the corresponding myeloma cell lines were screened in 1,536-well plates with 500 cells, 5-uL per well for inhibition of cell viability (assessed by measuring ATP levels with CellTiterGlo).
2. NCATS MIPE 4.0 library of approved and investigational drugs were added using the Kalypsis pin tool. Wells treated with DMSO only for 100% viability and media only for 0% viability were used as controls.
3. The assay plates were covered and incubated for 48 hours in a 37C, 5% CO2 incubator with controlled humidity.
4. After 48 hours, CellTilter-GloTM luminescent substrate mix (Promega) reagent was added to the assay plate and plates we incubated for 5 min at room temperature.
5. Signal was measured as median relative luminescence units on a ViewLux (PerkinElmer) multiplate reader.
[1] Heske CM, Davis MI, Baumgart JT, Wilson K, Gormally MV, Chen L, Zhang X, Ceribelli M, Duveau DY, Guha R, Ferrer M, Arnaldez FI, Ji J, Tran HL, Zhang Y, Mendoza A, Helman LJ, Thomas CJ. Matrix Screen Identifies Synergistic Combination of PARP Inhibitors and Nicotinamide Phosphoribosyltransferase (NAMPT) Inhibitors in Ewing Sarcoma. Clin Cancer Res. 2017 Dec 1;23(23):7301-7311. doi: 10.1158/1078-0432.CCR-17-1121. Epub 2017 Sep 12. PMID: 28899971; PMCID: PMC6636827.
Potency is read from the fitted curve at half-maximal effect.

| Compound | viability (% of DMSO control) | Potency |
| --- | --- | --- |
| O=C(O)c1nc(=O)[nH]c(=O)[nH]1 | 116% [at 23.2 µM] | – |
| C[C@@]1(c2cc(-c3cncnc3)c(F)cc2F)CCSC(N)=N1 | 109% | – |
| CCOC(=O)[C@H]1O[C@H]1C(=O)N[C@@H](CC(C)C)C(=O)NCCC(C)C | – | 10.5 µM (active) |
| Fc1ccc(CNc2ncnc3ccc(F)cc23)cc1 | – | 13.2 µM (active) |
| CCC(=O)N1CCN(c2ccc(-n3c(=O)ccc4cnc5ccc(-c6cnc7ccccc7c6)cc5c43)cc2C(F)(F)F)CC1 | – | 0.0418 µM (active) |
| Cc1cnc(Nc2cccc(CN3CCOCC3)c2)nc1Nc1cccc(S(=O)(=O)NC(C)(C)C)c1 | 101% | – |
| OCCn1cc(-c2ccc3c(c2)CCC3=NO)c(-c2ccncc2)n1 | – | 23.5 µM (active) |
| CO[C@H]1/C=C\O[C@@]2(C)Oc3c(C)c(O)c4c(O)c(c(C=NN5CCN(C6CCCC6)CC5)c(O)c4c3C2=O)NC(=O)C(C)=CC=C[C@H](C)[C@H](O)[C@@H](C)[C@@H](O)[C@@H](C)[C@H](OC(C)=O)[C@H]1C | – | 16.6 µM (active) |
| N#Cc1ccc(Oc2ccc3c(c2)COB3O)cc1 | 115% | – |
| C=C1[C@H](n2cnc3c(=O)[nH]c(N)nc32)C[C@H](O)[C@H]1CO | – | 14.8 µM (active) |
| COC(=O)N1CCN(Cc2cccc(NC(=O)Nc3ccc(C)nc3)c2F)CC1 | 122% | – |
| COC(=O)Nc1ccc(-c2nc(N3CCOCC3)c3cnn(C4CCN(C(=O)OC)CC4)c3n2)cc1 | – | 1.32 µM (active) |
| CN[C@@H]1CN(c2ccc3c(=O)c(C(=O)O)cn(-c4nccs4)c3n2)C[C@@H]1OC | – | 8.12 µM (active) |
| O=C(c1ccc(C=Cc2n[nH]c3ccccc23)cc1)N1CCNCC1 | – | 18.7 µM (active) |
| CC1(C)CC(=O)c2c(C(F)(F)F)nn(-c3ccc(C(N)=O)c(NC4CCC(O)CC4)c3)c2C1 (stereo not given) | – | 0.0935 µM (active) |
| Cc1cc2nc3c(=O)[nH]c(=O)nc-3n(CC(O)C(O)C(O)CO)c2cc1C (stereo not given) | 116% | – |
| COc1ccc2cc1Oc1ccc(cc1)C[C@H]1c3cc(c(OC)cc3CCN1C)Oc1c(OC)c(OC)cc3c1[C@H](C2)N(C)CC3 | – | 18.7 µM (active) |
| O=S(=O)(O)c1ccc2cc(N=Nc3cc(S(=O)(=O)O)c4cccnc4c3O)ccc2c1 | – | 13.2 µM (active) |
| C=C[C@@H]1CN2CCC1C[C@@H]2C(O)c1ccnc2ccc(OC)cc12 (stereo not given in full) | – | 10.5 µM (active) |
| CCCCN(CCCC)CC(O)c1cc(Cl)cc2c1-c1ccc(Cl)cc1C2=Cc1ccc(Cl)cc1 (stereo not given) | 155% | – |

| Compound | viability (% of DMSO control) | Potency |
| --- | --- | --- |
| CN(C)c1ccccc1CN1CCCN(Cc2ccccc2N(C)C)C1c1ccncc1 | – | 14.8 µM (active) |
| CCCCC(F)(F)[C@@]1(O)CC[C@H]2[C@H](CC(=O)[C@@H]2CCCCCCC(=O)O)O1 | 128% | – |
| O=C1CCCC(=O)C1C(=O)c1ccc(C(F)(F)F)cc1[N+](=O)[O-] | – | 20.9 µM (active) |
| CCCC1OC2C[C@@H]3[C@H]4CCC5=CC(=O)C=C[C@]5(C)[C@H]4C(O)C[C@]3(C)[C@]2(C(=O)CO)O1 (stereo not given in full) | – | 16.6 µM (active) |
| O=C(O)Cc1cccc(OCCCN(Cc2cccc(C(F)(F)F)c2Cl)CC(c2ccccc2)c2ccccc2)c1 | 112% | – |
| c1cc(OCCN2CCCCC2)cc(-c2n[nH]c3ccc(-c4ncn[nH]4)cc23)c1 | – | 18.7 µM (active) |
| CCN1C[C@H](C)n2c(c(O)c3c(=O)n(Cc4ccc(F)c(Cl)c4)nc(C(=O)NC)c32)C1=O | 146% | – |
| CCC=CC[C@H]1C(=O)CC[C@@H]1CC(=O)OC | 128% | – |
| C[C@]12CCC3=C4CCC(=O)C=C4CC[C@@H]3[C@H]1CC[C@@]2(O)CC#N | 136% | – |
| CN1CCC(COc2cnc(-c3cccc(Cn4nc(-c5cccc(C#N)c5)ccc4=O)c3)nc2)CC1 | – | 20.9 µM (active) |
| CC[C@H](C=C[C@@H](C)[C@H]1CC[C@H]2[C@@H]3CC=C4C[C@@H](O)CC[C@]4(C)[C@@H]3CC[C@]12C)C(C)C | 128% [at 23.2 µM] | – |
| COc1nccc(-c2c(-c3ccc(F)cc3)ncn2C2CCNCC2)n1 | 113% | – |
| COc1ccc2c(c1)c(C1=C(c3c[nH]c4ccccc34)C(=O)NC1=O)cn2CCCN(C)C | – | 26.4 µM (active) |
| CCC(=O)OCC(=O)[C@@]1(OC(=O)CC)[C@@H](C)C[C@@H]2[C@H]3CCC4=CC(=O)C=C[C@]4(C)[C@@]3(F)[C@@H](O)C[C@@]21C | 116% | – |
| Cc1cc2c(cc1C1(c3ccc(C(=O)O)cn3)CC1)C(C)(C)CCC2(C)C | 141% | – |
| O=S(=O)(NCCNCC=Cc1ccc(Br)cc1)c1cccc2cnccc12 | – | 20.9 µM (active) |
| CC1=C[C@@H]2[C@@H]([C@@H](O)C[C@@]3(C)[C@H]2C[C@@H](C)[C@]3(O)C(=O)CO)[C@@]2(C)Cc3cnn(-c4ccccc4)c3C=C12 | – | 20.9 µM (active) |
| NS(=O)(=O)c1ccc(Nc2nc(OCC3CCCCC3)c3[nH]cnc3n2)cc1 | – | 20.9 µM (active) |
| N#Cc1c(N(CC(=O)O)CC(=O)O)sc(C(=O)O)c1CC(=O)O | 101% | – |
| OC(c1cc(C(F)(F)F)nc2c(C(F)(F)F)cccc12)C1CCCCN1 (stereo not given) | – | 26.4 µM (active) |
